# MsrA act – bovine MsrA enzyme activators, primary screen, biochemical, absorbance, HTS; AID 602163, 2012; activation, % at 10.6 µM; purified bovine MsrA, absorbance read-out; hit rate 0.3% among 360,000; in the data active = activation above about 7.5%;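 also: 0% = vehicle and 100% = reference activator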
# SMARCA2 act – SMARCA2 (BRM) function activators, primary screen, cell-based, luminescence, high throughput | MG213 cells, MMTV-luciferase reporter, dexamethasone, overnight | activation, % at 9.1 µM | hit rate 1% among 370,000 | AID 652017, 2013; in the data active = activation above about 7.8%;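 also: 0% = vehicle wells and 100% = reference activator wells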
# MsrA inhibitor – bovine MsrA enzyme inhibitors, primary screen, biochemical, absorbance, HTS; AID 651718, 2012; purified bovine MsrA, absorbance read-out; inhibition, % at 15.5 µM; hit rate 0.75% among 360,000; Methionine sulfoxide reductase A (Bos taurus); in the data active = inhibition above about 4.5%;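 also: 0% = vehicle wells with enzyme and 100% = reference inhibitor wells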
# ABCB6 inh MLPCN – ABCB6 transporter inhibitors, primary screen, K562-ABCB6 cells, flow cytometry, MLPCN library. ATP-binding cassette sub-family B member 6 (Homo sapiens), Q9NP58. K562-ABCB6 porphyrin accumulation, 1 h; active compounds read low. fluorescence ratio to DMSO, % at 10 µM. hit rate 0.19% among 360,000. AID 602162, 2011;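 active = fluorescence ratio to DMSO below 75%, the collection mean minus 3 SD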;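 also: signal is porphyrin accumulated inside mitochondria; 100% equals median channel fluorescence of DMSO control wells; lower ratio means ABCB6 inhibition with less porphyrin fluorescence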
# SMARCA2 act conf – SMARCA2 (BRM) function activators, confirmation, cell-based, luminescence, triplicate; shares compounds with SMARCA2 act; activation, % at 9.1 µM; AID 652260, 2013; hit rate 30% among 3,500; MG213 cells, MMTV-luciferase with dexamethasone, overnight; MG213 cells expressing E1A, Rb sequestered; DMSO wells 0%, reference activator 100%;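 active = activation above its plate's cutoff, the mean activation of tested wells plus 3 SD, cut at about 7.9% in these data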
# GAL4-VP16 Luc – GAL4-VP16 luciferase reporter activation, counter-screen for SMARCA2 (BRM) activator project, cell-based, pG5luc, luminescence, high throughput. shares compounds with SMARCA2 act. HEK293 GAL4-VP16 pG5luc reporter; scaled: DMSO wells 0%, SAHA wells 100%. activation, % at 9.1 µM. hit rate 41% among 3,500. AID 686939, 2013;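 active = activation above the solvent-only control well mean plus 3 SD, averaged across control plates, cut at about 5.2% in these data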
# The depositor's hits bear a star; · = no result given. An excerpt weighted towards active compounds, which were near 2.1% of everything screened.
SMILES,MsrA act,SMARCA2 act,MsrA inhibitor,ABCB6 inh MLPCN,SMARCA2 act conf,GAL4-VP16 Luc
Cc1ccsc1C(=O)Nc1ccc(OCc2ccccc2)cc1,-2.5,8.6*,-0.8,102.0,4.5,6.6*
Cc1ccc(NC(=O)c2ccc3snnc3c2)cc1,-7.3,9.2*,-0.4,91.0,3.2,12.0*
CSc1ccc(OC2(C)CCN(Cc3cc4ccccc4o3)C2)cc1 (stereo not drawn),0.5,-3.4,-0.9,98.0,·,·
Cc1ccc(-n2c(COc3ccccc3)nnc2SCC(=O)Nc2ccccc2-c2ccccc2)cc1,·,-5.2,·,·,·,·
c1ccc(CNc2ncnc3nc[nH]c23)nc1,-1.3,-4.5,-0.2,100.0,·,·
O=c1oc2c(O)cccc2cc1-c1nc2ccccc2[nH]1,-3.6,5.9,0.5,98.0,·,·
COC(=O)[C@]12CCCCC=C1N(Cc1ccc(OC)cc1)C(=O)[C@@H]2CC(=O)NCc1ccc(C)o1,·,0.0,·,·,·,·
NC1=NC(=O)/C(=C\C=C\c2ccccc2)S1,3.7,7.1,3.3,97.0,·,·
COc1ccc2nc3cc(Cl)ccc3c(Nc3ccc(O)c(CN4CCN(C)CC4)c3)c2c1,1.4,20.1*,-0.1,92.0,90.8*,2.0
COc1cc(CN2CCC(C(=O)NC(c3ccc(-c4ccccc4)cc3)c3cnccn3)CC2)cc(OC)c1 (stereo not drawn),1.5,-5.9,-0.3,95.0,·,·
CC[C@H]1OC(=O)[C@H](C)[C@@H](O[C@H]2C[C@@](C)(OC)[C@@H](O)[C@H](C)O2)C(C)[C@@H](O[C@@H]2O[C@H](C)C[C@H](N(C)C)[C@H]2O)[C@](C)(O)C[C@@H](C)CN(C)[C@H](C)[C@@H](O)[C@]1(C)O (stereo partly drawn),·,-6.6,·,·,·,·
C=CCCC1(CCC)C(=O)/C(=C(\O)c2ccccc2)C(=O)C(CCC)=C1OC (stereo not drawn),·,-1.0,·,·,·,·
COc1ccc(-c2nc(-c3ccncc3)no2)cc1OC,-6.8,12.3*,0.5,92.0,6.4,8.8*
CCSc1ccc(-c2ccc(C)cc2)nn1,-7.8,12.8*,-0.4,97.0,13.9*,9.5*
O=C(C1CCN(c2ncnc3c2sc2cccc(F)c23)CC1)N1CCN(C(=O)C2CCCO2)CC1 (stereo not drawn),·,-6.2,·,·,·,·
CC1CCc2nc(/C(C#N)=C/c3cccnc3)sc2C1 (stereo not drawn),-2.6,5.0,2.2,103.0,·,·
O=C(CN1CCN(Cc2ccccc2Cl)CC1)N/N=C/C=C/c1ccco1,-4.8,-1.1,2.0,98.0,·,·
CC(=O)N1[C@@H](CO)[C@@H](c2ccc(-c3cccc(F)c3)cc2)[C@@H]1CNCC1CCC1,·,-0.3,·,·,·,·
CCOC(=O)COc1ccc(C(C)c2ccc(NC(=O)OC(C)(C)C)cc2)cc1 (stereo not drawn),·,-5.2,·,·,·,·
COc1ccc(S[C@]2(C(=O)NC(C)C)CC(=O)N[C@@H]2c2ccc(OC)cc2)cc1,·,-3.3,·,·,·,·
COc1ccc(OC)c2nc(-c3ccc4c(c3)OCO4)ccc12,-1.8,8.6*,0.1,93.0,7.7,16.4*
CCOC(=O)Nc1ccc2c(C)cc(=O)oc2c1,-7.0,11.4*,2.1,94.0,1.7,8.7*
CC(C)c1ccc(C(=O)CN2C(=O)NC3(CCc4ccccc43)C2=O)cc1 (stereo not drawn),-11.7,10.5*,0.3,99.0,2.7,0.1
COc1ccc(N2C(=O)CSC23C(=O)Nc2ccccc23)cc1 (stereo not drawn),-3.8,8.6*,0.1,95.0,-1.6,3.6
COC(=O)C1CN(CCO)CCS(=O)(=O)N1Cc1cn(Cc2cccc(Cl)c2)nn1 (stereo not drawn),·,-1.8,·,·,·,·
SMILES,MsrA act,SMARCA2 act,MsrA inhibitor,ABCB6 inh MLPCN,SMARCA2 act conf,GAL4-VP16 Luc
COCCNc1nc2cc(-c3ccc(C)cc3)sc2c(=O)n1C,-2.3,9.0*,0.1,94.0,8.8*,13.7*
COc1cc(/C=C2/SC(=Nc3ccc(O)cc3)NC2=O)cc(OC)c1O,-13.9,8.9*,2.4,222.0,4.3,1.4
Cc1ccccc1OCc1nc(-c2ccccc2)no1,-8.4,-1.1,-0.1,99.0,·,·
COc1ccc(C=C2CS(=O)(=O)CC(=Cc3ccc(OC)cc3)C2=O)cc1,-6.3,13.6*,1.3,101.0,-14.7,-0.3
Cc1ccc(COc2ccsc2-c2n[nH]c(=S)n2C)cc1,0.1,1.8,-0.7,96.0,·,·
Cc1cc(C)cc(C(=O)NCC(=O)OCC(=O)N2CCCC2)c1,-1.6,8.5*,0.2,99.0,-0.2,1.2
COC(=O)/C=C1\OCc2cc(C)ccc21,·,12.7*,0.4,·,7.0,3.1
Fc1cccc(-c2cc3nc4c(c(N5CCOCC5)n3n2)CCCC4)c1,-7.9,9.4*,0.6,92.0,5.3,0.5

# Source: PubChem BioAssay (several laboratories)
